Laboratory results: the supplement of paper PMC11417369
± gives the standard deviation of the averaged measurements. Over roughly 25,000 sequences, “ln(normalized median fluorescence intensity)” has its median near 10; the highest 2% begin near 12. Shown is part of a subset that was picked to be rich in the highest values.

Test system: PfAP2-G AP2 domain (GST-tagged)
Assay: gcPBM binding intensity (ln(normalized median fluorescence intensity)); higher = stronger DNA binding
Outline: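 Binding intensity values are the highest Masliner-normalised natural-log median intensity among replicate spots of either probe orientation. The binding step lasted 1 h in 1× PBS with 1% milk, 0.2 mg/ml BSA, 0.5% salmon testes DNA and 0.03% Triton X-100, using GST-tagged P. falciparum DNA-binding domains expressed in E. coli on an Agilent 4 × 180k array of primer-extended double-stranded 36-bp intergenic genomic probes plus negative controls. Alexa488 anti-GST antibody and a 488 nm scan detected bound protein.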

Row | Sequence | gcPBM binding intensity (ln)
1 | TTTTAATTTTGTTGTTGTACAAATAACATGTGAGGG [XGTACX_site4401] | 11.2 ± 0.83
2 | CAACAAAAATTATTTACACACAAAAGGCAAGGAAAT [CACACA_site1971] | 10.5 ± 0.28
3 | ACCTAAAATAACTACACACACATAAAAAAAAAAAAA [CACACA_site2529] | 10.1 ± 0.47
4 | ACAAAAATGAGATGGTGTACGCACAAATAAATAATA [XGTACX_site5221] | 11.7 ± 0.79
5 | TATACAAAATATTTTACACACACATATATATACATA [CACACA_site2616] | 10.01 ± 0.057
6 | TAATTTACACCTACGTGTACACACAAAAATATGTTT [XGTACX_site1868] | 11.6 ± 0.95
7 | ATATATAACGGGCACACACACATTTACGTATGAATA [CACACA_site1833] | 10.7 ± 0.43
8 | ATAATATATTTTTGTAGTACACTTCTGGTAATATCG [XGTACX_site2402] | 11.7 ± 1
9 | TTAATTAAATATTATACACACAAAAAAATAATTTTA [CACACA_site96] | 10 ± 0.16
10 | AGATAAAATATATACACACACATAAATACGTACAAA [CACACA_site1086] | 11.8 ± 1
11 | TTATTATGCTGAGTACGTACTTATATAAGAATAGCA [XGTACX_site2955] | 11.8 ± 1
12 | AATATATATATTTAAGTGCATAATATTGTAATATTA | 9.91 ± 0.028
13 | TGATAACCAAAAAGGGGTACATACACAAAAAAATAC [XGTACX_site1254] | 11.7 ± 0.91
14 | AAAAAAAAAAAAAGTACACACATACATATAAATATA [CACACA_site8533] | 11.5 ± 0.86
15 | TTGTATATATATGGAAAAATATATATATATATATAT [GTGCAC_negctrl_site591] | 10.3 ± 0.83
16 | TTTTTTTTTTTTTTATGTACATATATATATTTTATT [XGTACX_site6915] | 11.2 ± 0.98
17 | GTTACAGAGAATGTTGTGCACATATCAATAATATAT [GTGCAC_site9671] | 10.5 ± 0.28
18 | TGAAATAAAATTTGTACACACATATATATATATATA [CACACA_site586] | 11.1 ± 0.81
19 | GGGGGGGGAGGGTGAATACACACGTAATAATCATAA [CACACA_site1716] | 11.6 ± 0.94
20 | CACCCACACCAACACACACACATATATAATATATAT [CACACA_site595] | 10.3 ± 0.33
21 | AGATAAGATATATACACACACATAAATACGTACAAA [CACACA_site6639] | 11.6 ± 0.78
22 | TATACATTTATGTACACACACATATCTGTATATTTA [CACACA_site5617] | 11.5 ± 0.97
23 | TGTGTAGCTAGGGGGTTGCTAATTTTTGTTTTGACC [CACACA_negctrl_site634] | 10.9 ± 0.57
24 | TTGTTAATATGATAAAAGAGGAATATTCTCTTCCTA [GTGCAC_negctrl_site659] | 9.48 ± 0.14
25 | ACATACATACCCCCACGTACGTACCGAAACACCACC [XGTACX_site1982] | 11.5 ± 0.74
26 | ACATATAAAATGTATACACACAAATATTACATATAT [CACACA_site1472] | 10.1 ± 0.11
27 | TGTTCCGAAGGTTGTACACACATAGAAATATACATA [CACACA_site3874] | 11.6 ± 0.74

Row | Sequence | gcPBM binding intensity (ln)
28 | TAATATTTTTTGTGTACACATATATATATATATATA [CACACA_site5504] | 11.7 ± 0.88
29 | CAAAGATAAAATGATGCACACAAAAGGGTGTAATAT [CACACA_site8499] | 10.25 ± 0.014
30 | ATTTGCTTTTATTTTACACACTTGCTCCTGTTGTAC [CACACA_site1088] | 10.9 ± 0.42
31 | TTTTCTAAATAAATAGTGCATTTATTATATATACAT [GTGCAC_site9766] | 9.97 ± 0.13
32 | TAAGCCAAGGGATAAATAAAATAACAAAATGAAATC [GTGCAC_negctrl_site601] | 9.66 ± 0.36
33 | TTCTAAAAAGGGTGTACACAAACGAATGGAAAATAA [CACACA_site5483] | 11.6 ± 0.94
34 | TTATTAAATATGTACACACGTACATTTTATAAATGA [CACACA_site2387] | 11.7 ± 1.1
35 | ATATATATATAAAGGAGTACATACATTAAAAAAAAA [XGTACX_site1095] | 11.7 ± 1
36 | ATTTTTTTTTTTATTTTCTTTGAGATTATCTTAATT [CACACA_negctrl_site1209] | 9.78 ± 0.14
37 | AATAATAGAAAAAGGTGTACTTATAAACATATACAC [XGTACX_site6921] | 11.5 ± 0.83
38 | TAAAATTTGTACATAGTGCAATTTTTTTTTTTTTTT | 10.7 ± 0.52
39 | TATATATATATATGGGGTACAAATGGTCAGTATTAT [XGTACX_site1223] | 11.7 ± 0.97
40 | TACCTAATATGTTATACACACATTAGAAGTACATAT [CACACA_site5375] | 11.6 ± 1.1
41 | ATATTTATATATATATGTACATATGTGTGTTTTTAT [XGTACX_site3956] | 10.9 ± 0.51
42 | ACTTCATTTTATAAGTGTACATAATTTGTTTATATA [XGTACX_site5453] | 11.5 ± 0.85
43 | ATATACATAATCTTCTTGCACTTTTTTTTTTTTTTT [GTGCAC_site9410] | 10.3 ± 0.22
44 | TGTGAAATAAAATTTGTACACACATATATATATATA [CACACA_site8093] | 11.1 ± 0.73
45 | AAAAAAAAATTAAAAACACACATATATATATATATA [CACACA_site1580] | 9.9 ± 0.67
46 | TTTTCATGTTGTAAAGCATGCTTTACTCATAAAAAA [TGCATGCA_site917] | 9.95 ± 0.23
47 | TAAAATAATACAAAATGTACAAAATTTACAAAATGT [XGTACX_site3541] | 10.5 ± 0.28
48 | TTTCCTTATTAAAACACACAAATACATTATTTAATC [CACACA_site7080] | 9.875 ± 0.035
49 | AATAATTGTTAAAGGTGTACAATACGTATGTAAGAA [XGTACX_site1328] | 11.5 ± 0.95
50 | TCTTTAAATTTCTCAACACACAGTTATAAAAAATAA [CACACA_site2856] | 9.8 ± 0.085
51 | TTTTTTTTTTTTTTTTGTACATAATTATATATTTAC [XGTACX_site7540] | 10.9 ± 1
52 | TAATAATATATTTGTAGTACACAATTTTTTATAACT [XGTACX_site3951] | 11.6 ± 0.89
53 | TTATAATATATATGTAGTACTGTTTTTTTCTATTTT [XGTACX_site7749] | 11 ± 0.63
